Here are results for 22 sequences from the supplement of paper PMC6555819.

The subject of the experiment is VDR homodimer (NR concentration 270 nM). Kind of experiment: PBM binding z-score (relative to random genomic background probes); higher = stronger binding; sequences stand for … in GC…GCGATTGACAGCGTAGAATGAAGG
The procedure, abridged:
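Antibodies against each partner of ligand-free nuclear receptor dimers (one per run) detected binding on custom Agilent 4×180K protein-binding microarrays after 1 h incubation. The double-stranded probes had 34-nt variable regions carrying direct-repeat seeds, single-nucleotide variants, half-site ablations and random human genomic background sequences. Binding z-scores, from regression-normalized fluorescence, use the random background probes as reference.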
Consider CCTGCTAGGTCATGGGCAGCTAATCTACAGTATG, for which the PBM binding z-score was -0.0786.
GCGACTGGGGCATCAGCAGGTTACCAGAACTTAA returned a PBM binding z-score of -0.517.
The figure for TTACCAAGGTGAGGGTCGTTGATCCCTCTGTAGA is 0.171; for ATATGTAGGTTATCGGGTCATTGAGTTTGCGCAT it is 5.54; for ATCTGTAGGTAAAGTTCAGTGAAAGATCGATAGA it is 1.83.
The figure for TCTCGGAGGACACGAAGGTCACAGCTTTCCAGAG is 2.9; for CCTACTCGGCCAAGGTCATTGATCAGTCAAAGCA it is 3.83; for CCTACTGGGCCATCAAGTCATTGATATCAACGTT it is -0.205.
Take ACTAGCAGGCCAATGGTCACTCAAGATTAGTCCG: the PBM binding z-score is -0.707.
The figure for AGTCACAGTTCAGGACGAGGTAACGTAAAGCACG is 0.905.
Under TCATATAGGTAAATCCTAGGTGAAAGTCCGATCT stands -0.253; under TCTTGTAGATCCATAGAGGTTAAGAAAGTGCGCT, 0.319.
Under CGTTCAAGGTCAGAGAGGTCAGTGAATGCCGAGT stands 5.8.
The sequence TGACCAAGGTGAAAGGTCGTTGATGCACGCCTTG showed a PBM binding z-score of 1.31.
As for CGTCCAAGGTTAGAGAGGTCAGTGAATGCCGAGT, the PBM binding z-score amounted to 3.15.
In the case of ACTAGTTGGTCAGCTGACGTCACACACAATTCGG, the PBM binding z-score was -0.472.
The figure for GCTGCTAGGTCAACTGTTGGTCAGCTAAAGCTCG is -0.34.
Under TCTAGTTGGTCCCGGAGGTCACACACGACGGGTA stands 2.67; under ACGAGCAGGCCAAGGGTCACTCAAGATTAGTCCG, 0.916.
For the sequence GCTGCTAGGTCACCTGATGGTCAGCTAAAGCTCG, the PBM binding z-score was -0.0693.
Consider GATACAGGGTAAAGGCCAGAGTACGCGTATTGAT, for which the PBM binding z-score was -0.0194.
The figure for ATATGTAGGTTAAGGGTCATTTAGGTTGGTTCGC is 3.97.
